Gal4-VP16 FLuc – counter-screen for ROR gamma inhibitors: Gal4-VP16 reporter. Drosophila S2 Gal4-VP16 UAS-luciferase, luminescence, 20 h. Potency, µM (top dose mostly 53.6 µM), usual class: inhibitors. 310,000 tested, 3.5% active;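 further: Gal4-VP16 expression switched on by copper sulfate through the metallothionein promoter; nearly all actives have a fitted effect of over 50% in size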
TDP1 cell noCPT – qHTS for Inhibitors of human tyrosyl-DNA phosphodiesterase 1 (TDP1): qHTS in cells in absence of CPT. DT40 Tdp1-/- hTDP1 cells, no CPT, ATP luminescence, 48 h. Potency, µM (titrated, usually from 46.2 µM), hits mostly inhibitors. 420,000 tested, 15% active; further: nearly all actives have a fitted effect of over 55% in size
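DT40 Tdp1-/-;hTDP1 cells, no CPT (DMSO vehicle only), 400 cells/well; compounds pin-transferred; ≥48 hr, 37 °C; CellTiter-Glo 30 min RT dark, luminescence read.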
ELG1 repair inh – inhibitors of ELG1-dependent DNA repair in HEK293T cells; HEK293T ELG1-luciferase reporter, luminescence, 16 h; DNA damage induced by 5-fluorouridine; Potency, µM (series often up to 46.1 µM), actives largely listed as inhibitors; 330,000 tested, 2.3% active; further: nearly all actives have a fitted effect of over 55% in size
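DMSO vehicle served as the neutral condition. Each well held 2,000 cells given 5-fluorouridine plus compound; after 16 hr at 37 °C/5% CO2, ONE-Glo was added and luciferase measured 30 min later.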
ALOX12 inh – inhibitors of human 12S-lipoxygenase ALOX12 | P18054 | Potency, µM (doses to about 108 µM), hits mostly inhibitors | 580,000 tested, 1.1% active | purified 12hLO, xylenol orange hydroperoxide absorbance
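Purified human 12hLO (150 nM final) in 25 mM Hepes, 0.01% Triton X-100, pH 7.0 was preincubated 15 min at room temperature with compound. Then 40 uM arachidonic acid was added, 30 min. Hydroperoxide was read by Fe-XO absorbance ratio 573/405 nm.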
RORg inh – inhibitors of mouse ROR gamma transcriptional activity; Drosophila S2 Gal4-RORgamma UAS-luciferase reporter, 20 h; Potency, µM (highest dose often 53.6 µM), usual class: inhibitors; P51450; 310,000 tested, 5.4% active; further: nearly all actives have a fitted effect of over 60% in size
Target sequence (P51450 whole entry, looked up, the tested form may be a part): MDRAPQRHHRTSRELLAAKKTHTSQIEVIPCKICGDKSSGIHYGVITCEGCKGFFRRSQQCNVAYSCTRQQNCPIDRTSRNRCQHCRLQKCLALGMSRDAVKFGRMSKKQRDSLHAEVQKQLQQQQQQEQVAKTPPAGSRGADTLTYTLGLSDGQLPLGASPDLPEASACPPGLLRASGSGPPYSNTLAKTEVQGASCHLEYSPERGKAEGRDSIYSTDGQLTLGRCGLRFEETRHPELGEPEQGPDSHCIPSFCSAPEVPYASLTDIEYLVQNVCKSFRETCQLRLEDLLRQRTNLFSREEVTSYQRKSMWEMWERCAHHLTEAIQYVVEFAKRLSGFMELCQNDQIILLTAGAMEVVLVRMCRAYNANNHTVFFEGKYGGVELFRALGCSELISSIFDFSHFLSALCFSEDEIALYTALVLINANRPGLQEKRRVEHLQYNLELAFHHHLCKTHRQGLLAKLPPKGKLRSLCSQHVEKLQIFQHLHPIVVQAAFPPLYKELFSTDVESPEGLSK
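Compounds are pin-transferred onto Drosophila Schneider cells expressing a copper-inducible Gal4–ROR gamma transactivation domain fusion. After 1 hr, copper sulfate is added to 700 uM final; luciferase is read 20 hr later.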
TDP1 cell CPT – growth inhibition of DT40 Tdp1-/-;hTDP1 cells with camptothecin (screen for TDP1 inhibitors); chicken DT40 Tdp1-/-;hTDP1 cells + 20 nM CPT, ATP luminescence, 48 h; Potency, µM (series often up to 46.2 µM), most hits filed as inhibitors; 420,000 tested, 12% active; AID 686979; further: nearly all actives have a fitted effect of over 55% in size
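Chicken DT40 Tdp1-/- cells complemented with human TDP1, 400 cells/well, exposed to compounds plus 20 nM camptothecin for at least 48 h at 37 C; viability read as ATP content by CellTiter-Glo luminescence.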
A number is an active result; n = inactive; u = inconclusive; x = no result given; [ ] = remark or other dose. Only some compounds are listed: those with a hit (about 15% of all), similar ones and a draw of the others. The call rests on the fitted dose curve; in most records, active means well fitted curve in the direction sought with a large enough effect; inconclusive means small, poorly fitted or top-dose-only effect, or another doubt; inactive means no such curve, though single readings can be large; an effect the other way counts as inactive or inconclusive.

SMILES	Gal4-VP16 FLuc	TDP1 cell noCPT	ELG1 repair inh	ALOX12 inh	RORg inh	TDP1 cell CPT
C=CCn1c(C)cc(C(=O)COc2ncnc3ccc(Br)cc23)c1C	x	x	x	n	x	x
C=CCn1c2ccccc2c(=O)c2cc(C#CC[C@@H](C)O)ccc21	x	10.3µM	u	n	x	8.2µM
COc1ccccc1C1CCN(C(=O)c2ccccc2)CC1	n	u	n	n	n	n
CCOC(=O)C1=C(O)/C(=C/c2ccc(OCC(=O)O)c(OCC)c2)SC1=Nc1ccc(OC)cc1	n	n	u	n	n	n
CC(C)Oc1cc(F)ccc1-c1cc(C(=O)NC2CCCCC2)[nH]n1	x	u	x	n	x	20.6µM
O=C(NCCc1cccc(F)c1)C1CC(=O)N(c2n[nH]c3cccc(F)c23)C1 (configuration not stated)	x	x	x	n	x	x
Cc1ccc(OCC(=O)Nc2ccc3nc(Nc4cccc(Cl)c4)cc(C)c3c2)cc1	x	n	x	n	x	n
Cc1c(O)ccc(C(=O)CN2CCN(c3ccc(F)cc3)CC2)c1O	n	16.4µM	n	u	n	u
O=C(NCc1ccccc1)C(c1ccc(F)cc1)N(Cc1cccs1)C(=O)c1cnccn1 (configuration not stated)	n	u	13µM	n	n	u
CC(C)(C)n1ncc2c(=O)n(CC(=O)c3ccc(Cl)cc3)cnc21	n	23µM	u	n	n	23µM
CCNC(=O)C1(C)CCCN(Cc2ccc(-c3ccccc3)o2)C1 (configuration not stated)	x	23µM	x	n	x	23µM
Cc1cc(=O)n2cn[nH]c2n1	x	n	x	n	x	n
Cc1cc(Cl)ccc1-c1ccccc1CN	x	x	x	n[12.5 µM]	x	x
S=C(NCCC1=CCCCC1)Nc1ccc(Cl)cc1	u	21µM	u	n	3.5µM	23µM
CCn1cc(CN2CCc3nn(CC4CC4)c(=O)n3CC2)cn1	x	x	x	n	x	x
CCN(CC)CCNC(=O)C1CCN(c2nn3cc(-c4ccc(F)cc4)nc3s2)CC1	x	3.26µM	x	n	x	5.17µM
CC(C)Sc1nc2sc3c(c2c(=O)n1-c1ccccc1)CCCC3	x	18µM	x	n	x	u
O=C(NCCC1=CCCN(CCCn2cccc2)C1)c1ccco1	x	x	x	n	x	x
O=[N+]([O-])c1ccc(Cl)c(/C=N/N2CCN(Cc3ccccc3Cl)CC2)c1	n	21µM	n	n	n	u
COc1ccccc1NC(=O)CN1C(=O)c2cccc3cccc1c23	x	18µM	x	n	x	u
CC(C)C(=O)N1Cc2ccccc2CC2(CCCN(CC3CCOCC3)C2)C1 (configuration not stated)	x	x	x	n[12.5 µM]	x	x
CCCCN1C(=O)C(O)=C(C(C)=O)C1c1ccccc1 (configuration not stated)	n	n	n	x	n	n
COCCn1ncc(N2CCC(NC(=O)C3CCOC3)CC2)cc1=O (configuration not stated)	x	x	x	n	x	x
C#Cc1cccc(C(=O)NCc2nc(-c3cccc(NC(=O)c4ccccn4)c3)oc2C)c1	x	23µM	x	n	x	u
CC1(C)[C@H]2CC[C@@H](CNC(=O)c3cccc(Cl)c3)[C@@H]1C2	x	x	x	n	x	x
SMILES	Gal4-VP16 FLuc	TDP1 cell noCPT	ELG1 repair inh	ALOX12 inh	RORg inh	TDP1 cell CPT
Cc1cccc(C)c1N1CCN(C(c2ccnc3ccccc23)c2nnnn2-c2ccc3c(c2)OCCO3)CC1 (configuration not stated)	x	14.6µM	x	u	x	18.4µM
CCOc1ccc(CNC(=O)Cn2nc(C)c3nn(-c4ccc(Cl)cc4)c(C)c3c2=O)cc1OC	x	18µM	x	u	x	u
Cc1cc(NCc2ccc(Cl)cc2)n2cnnc2n1	x	8.2µM	x	n	x	21µM
C[C@@H]1CNC(=O)c2c(C(=O)NCc3ccc(CNC(=O)OC(C)(C)C)cc3)ncn21	x	20.6µM	x	n	x	u
Cc1cc(C)cc(NC(=O)N2CCCC(Cn3c(C4CC4)nc4cccnc43)C2)c1 (configuration not stated)	x	x	x	n	x	x
Nc1cc(-c2ccccc2)nn1S(=O)(=O)c1ccc(F)cc1	u	15µM	u	n	n	29µM
Cc1ccc(C)c(-n2c(-c3ccncc3)n[nH]c2=S)c1	n	n	n	u	10µM	n
Cc1cc(C(=O)N2CC3CC(C2)[C@H]2CCCC(=O)N2C3)no1 (some centres not stated)	x	x	x	n	x	x
COCCNC(=O)c1cccc(OC2CCN(Cc3cccc(SC)c3)CC2)c1	n	16.4µM	u	n	n	u
Cc1ccc(-n2nc3c(=O)n(CCCC(=O)NCc4cccc(Cl)c4)nc(C)c3c2C)cc1	n	u	n	n	n	23µM
CC(=O)N1CCCC1c1nc2ccccc2n1Cc1ccccc1C (configuration not stated)	x	n	x	n	x	u
Cc1ccc(S(=O)(=O)N(CCC(=O)O)c2ccccc2)cc1	n	n	n	n	n	n
COc1ccc(NS(=O)(=O)c2ccc(N3CCCC3)c(N)c2)cc1	u	4.6µM	u	n	n	5.2µM
Cc1cccc(/C=N/NC(=O)c2cc(-c3cccnc3)nc3ccccc23)c1	n	n	n	n	u	n
COC(=O)c1ccccc1NC(=O)c1ccccc1OC(F)F	x	x	x	n	x	x
O=C(NC1CCCN(Cc2ccc(Cl)cc2)C1)c1cnc2ccccn2c1=O (configuration not stated)	n	18µM	u	n	u	u
CCn1c(=O)n(CC)c2cc(N3CCCC3)c(NC(=O)c3ccccc3C)cc21	n	21µM	u	n	n	16µM
O=C(Nc1nccs1)c1cc2c(s1)-c1ccccc1OC2	4.47µM	u	u	n	5.01µM	u
COc1cc(/C=C(/C(=O)O)c2ccc(-c3ccccc3)cc2)cc(OC)c1OC	n	u	n	n	n	u
CC(CCc1ccccc1)NC(=O)N1CCN(S(=O)(=O)c2ccc(F)cc2)CC1 (configuration not stated)	x	x	x	n	x	x
CCOc1cc(C(=O)N2CCCN(c3cc(-c4ccc(F)cc4)[nH]n3)CC2)cc(OCC)c1OCC	x	x	x	n	x	x
COC(=O)Cn1c(=O)c2c(nc(-n3nc(C)cc3C)n2C)n(C)c1=O	x	x	x	n	x	x
O=C(NCC1CCCO1)c1ccc(NS(=O)(=O)c2ccc3[nH]c(=O)[nH]c3c2)cc1 (configuration not stated)	x	x	x	n	x	x
CCOC(=O)C(=O)c1csc(NC(=O)COc2ccc(N(C)S(=O)(=O)c3ccc(F)cc3)cc2)n1	n	n	n	n	n	n
Cc1ccccc1C(=O)N1CCN(c2ccc(NC(=S)NC(=O)c3cccs3)cc2)CC1	5.62µM	23.1µM	20.6µM	35.5µM	2.82µM	23.1µM
Fc1ccc(C(c2nnnn2Cc2cccs2)N2CCN(C3CCCCC3)CC2)cc1 (configuration not stated)	n	20.6µM	n	n	n	u
O=C(NCc1ccco1)C1Cc2ccccc2CN1C(=O)c1ccco1 (configuration not stated)	n	u	n	n	u	n
O=C(Nc1cc(Cl)ccc1Cl)c1cc(S(=O)(=O)NCCc2ccccc2)ccc1F	x	16µM	x	n	x	u
Cc1cc(C)n(-c2nc3c(c(=O)n(C)c(=O)n3C)n2Cc2c(F)cccc2Cl)n1	x	x	x	n	x	x
O=C(Nc1ccccc1)C1CCCCN1S(=O)(=O)c1ccccc1 (configuration not stated)	n	u	n	n	n	n

Screening data from PubChem.
